# Reference: PubChem BioAssay (NCI)
# About 83,000 compounds went through this panel and 20% of them were active in at least one assay; those are over-represented in the sample as a whole.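 Interpretation: 100, growth as untreated; towards 0, rising growth inhibition; 0, no net growth; 0 to -100, cell death. Compounds scoring below 10 were considered active.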 Unmarked numbers belong to inactive results. Active and inactive are the calls of the source.
# System: OVCAR-5 ovarian
# Assay: NCI-60 one-dose screen, 48 h (100 = growth as untreated, 0 = no growth, -100 = all killed)
# Details: 10 µM unless noted
row,Structure (SMILES),growth
1,O=c1oc2ccccc2cc1-c1nn(-c2ccccc2)cc1/C=N/Nc1nc(-c2ccccc2)c(N=Nc2ccccc2)s1,102%
2,COc1cc(/C=C2\CN(S(=O)(=O)c3ccc(C)cc3)C/C(=C\c3cc(CN4CCCC4)c(O)c(OC)c3)C2=O)cc(CN2CCCC2)c1O,-2.7% (active)
3,Nc1ccc(Cl)c2c(=O)c3ccccc3[nH]c12,93.2%
4,COC(=O)c1sc(-c2ccc(C)cc2)cc1O,112%
5,CCOC(=O)CSc1nc2sc3c(c2c(=O)n1-c1ccccc1)CCCCC3,103%
6,O=C1NCCS(=O)(=O)/C1=C\C=C\c1cccc(C(F)(F)F)c1,48.4%
7,COc1cc(/C=C2\C(=O)N(CCOc3cc(O)c4c(=O)cc(-c5ccccc5)oc4c3)c3ccccc32)cc(OC)c1O,103%
8,CNC1=C([N+](=O)[O-])C(c2ccc(OC)cc2)C(C#N)=C(c2ccc[nH]2)O1 (centres undefined),109%
9,COc1cccc2cc(N(C)c3ncnc4ccccc34)ccc12,54.3%
10,Cc1[nH]c(C(=O)Nc2ccc(C(N)=O)cc2OC(C)C)c(Cl)c1Cl,98.3%
11,Nc1nc(N)c2c(n1)NC(c1cccc(Nc3ccnc4cc(C(F)(F)F)ccc34)c1)CC(c1ccc(Cl)cc1)=N2 (centres undefined),105%
12,COC1=C(OC)C(=O)C(CCCCCCCCCCO)=C(C)C1=O,103%
13,O=C1c2c(c3c4cccnc4[nH]c3c3ccc4ccccc4c23)C(=O)N1O,110%
14,CCN1CCN(C(=O)[C@]23CC[C@@H](C)[C@H](C)[C@@H]2C2=CC[C@@H]4[C@@]5(C)C/C(=C/c6ccncc6)C(=O)C(C)(C)[C@@H]5CC[C@@]4(C)[C@]2(C)CC3)CC1,34.2%
